Measurements published in PubChem BioAssay AID1159580 (chemical genetic matrix, 2015).
Where “and” joins values, the source holds several entries; their conditions need not be identical. Identical values can stand only once. About 2,000 (36%) of roughly 5,500 compounds were called active. Another 18% or so got no clear call; they are omitted. Cut-off read from the data, not from the text of the source: active = normalized growth mostly below about 0.91 (no sharp cut-off); inconclusive = no clear call, values can overlap the other calls; inactive = mostly above about 0.92. This is one part of the list.

Test: chemical genetic growth profiling, strain panel (AID 1159580);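 note: tested at 20 µM; growth read once vehicle control cultures reached saturation at 30 °C; 1 = growth at the plate median or of vehicle wells; lower values mean less growth of the strain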
Conditions: S. cerevisiae deletion strains, growth OD

Measured: normalized growth

O=c1c(-c2ccc(O)cc2)coc2cc(O)cc(O)c12
inactive: locus YAL013W, strain DEP1, stronger effect = lower value 1.03 | locus YAL021C, strain ccr4, stronger effect = lower value 1.01 | locus YAL026C, strain drs2, stronger effect = lower value 1.02 | locus YAL030W, strain snc1, stronger effect = lower value 1.01 | locus YAL040C, strain CLN3, stronger effect = lower value 0.968 | locus YBL061C, strain skt5, stronger effect = lower value 1.01 | locus YBR009C, strain hhf1, stronger effect = lower value 1.01 | locus YBR021W, strain FUR4, stronger effect = lower value 1 | locus YBR023C, strain chs3, stronger effect = lower value 1.01 | locus YBR171W, strain sec66, stronger effect = lower value 1.01 | locus YBR229C, strain ROT2, stronger effect = lower value 1.02 | locus YBR231C, strain swc5, stronger effect = lower value 1.01 | locus YBR279W, strain paf1, stronger effect = lower value 1 | locus YCL011C, strain gbp2, stronger effect = lower value 1.01 | locus YCL016C, strain dcc1, stronger effect = lower value 1.01 | locus YCL029C, strain bik1, stronger effect = lower value 1.03 | locus YCL061C, strain MRC1 (second series), stronger effect = lower value 1 | locus YCL061C, strain MRC1, stronger effect = lower value 1 | locus YCL069W, strain vba3, stronger effect = lower value 1.02 | locus YCR088W, strain abp1, stronger effect = lower value 1.02 | locus YDL005C, strain med2, stronger effect = lower value 1 | locus YDL035C, strain GPR1, stronger effect = lower value 1.07 | locus YDL040C, strain nat1, stronger effect = lower value 1.01 | locus YDL074C, strain BRE1, stronger effect = lower value 1.14 | locus YDL101C, strain DUN1, stronger effect = lower value 1.03 | locus YDL185W, strain tfp1, stronger effect = lower value 1.02 | locus YDL192W, strain arf1, stronger effect = lower value 1.04 | locus YDR001C, strain nth1, stronger effect = lower value 1.01 | locus YDR069C, strain doa4, stronger effect = lower value 1.01 | locus YDR101C, strain arx1, stronger effect = lower value 1 | locus YDR137W, strain rgp1, stronger effect = lower value 0.983 | locus YDR150W, strain NUM1, stronger effect = lower value 0.996 | locus YDR159W, strain sac3, stronger effect = lower value 1.02 | locus YDR162C, strain NBP2, stronger effect = lower value 1.04 | locus YDR195W, strain ref2 1.03 | locus YDR297W, strain sur2, stronger effect = lower value 1.01 | locus YDR318W, strain mcm21, stronger effect = lower value 1.02 | locus YDR334W, strain swr1, stronger effect = lower value 0.989 | locus YDR335W, strain msn5, stronger effect = lower value 1.02 | locus YDR363W, strain ESC2, stronger effect = lower value 0.994 | locus YDR388W, stronger effect = lower value 1.03 | locus YDR392W, strain spt3, stronger effect = lower value 0.989 | locus YDR502C, strain sam2, stronger effect = lower value 1.02 | locus YEL003W, strain gim4, stronger effect = lower value 1.01 | locus YEL037C, strain rad23, stronger effect = lower value 1.01 | locus YEL061C, strain CIN8 (second series), stronger effect = lower value 1.01 | locus YER002W, strain NOP16, stronger effect = lower value 0.996 | locus YER015W, strain faa2, stronger effect = lower value 1.01 | locus YER016W, strain bim1, stronger effect = lower value 1.01 | locus YER110C, stronger effect = lower value 1.04 | locus YER111C, strain swi4, stronger effect = lower value 1.03 | locus YER155C, strain BEM2 (second series), stronger effect = lower value 1.02 | locus YER155C, strain BEM2, stronger effect = lower value 1.03 | locus YER167W, strain BCK2, stronger effect = lower value 1.03 | locus YFR010W, strain ubp6, stronger effect = lower value 0.995 | locus YGL078C, strain dbp3, stronger effect = lower value 1.03 | locus YGL086W, strain mad1, stronger effect = lower value 1.01 | locus YGL167C, strain pmr1, stronger effect = lower value 1.01 | locus YGL173C, strain kem1, stronger effect = lower value 1.01 | locus YGL227W, strain vid30, stronger effect = lower value 1.01 | locus YGL240W, strain doc1, stronger effect = lower value 1.01 | locus YGL248W, strain PDE1, stronger effect = lower value 1.07 | locus YGL253W, strain hxk2, stronger effect = lower value 1 | locus YGR078C, strain PAC10, stronger effect = lower value 1.06 | locus YGR135W, strain pre9, stronger effect = lower value 1.05 | locus YGR252W, strain gcn5, stronger effect = lower value 0.958 | locus YHR013C, strain ard1, stronger effect = lower value 1.03 | locus YHR027C, strain rpn1, stronger effect = lower value 1.01 | locus YHR030C, strain SLT2, stronger effect = lower value 0.984 and 1.04 | locus YHR079C, strain IRE1 (second series), stronger effect = lower value 1.02 | locus YHR079C, strain IRE1, stronger effect = lower value 1.01 | locus YHR094C, strain hxt1, stronger effect = lower value 1.04 | locus YHR129C, strain ARP1, stronger effect = lower value 1.05 | locus YHR142W, strain chs7, stronger effect = lower value 0.991 | locus YHR200W, strain rpn10, stronger effect = lower value 1.02 | locus YIL066C, strain RNR3, stronger effect = lower value 1.05 | locus YIL073C, strain SPO22, stronger effect = lower value 1.13 | locus YIL125W, strain kgd1, stronger effect = lower value 1.03 | locus YIR030C, strain dcg1, stronger effect = lower value 1.03 | locus YJL092W, strain hpr5, stronger effect = lower value 1.01 | locus YJL095W, strain BCK1 (second series), stronger effect = lower value 1.01 | locus YJL095W, strain BCK1, stronger effect = lower value 1.11 and 1.05 | locus YJL115W, strain asf1, stronger effect = lower value 0.999 | locus YJL129C, strain trk1, stronger effect = lower value 0.997 | locus YJL134W, strain LCB3, stronger effect = lower value 1.03 | locus YJL154C, strain vps35, stronger effect = lower value 1 | locus YJL164C, strain tpk1, stronger effect = lower value 0.95 | locus YJL166W, strain qcr8, stronger effect = lower value 1 | locus YJL168C, strain set2, stronger effect = lower value 1.03 | locus YJL187C, strain SWE1 (second series), stronger effect = lower value 1.05 | locus YJL187C, strain SWE1, stronger effect = lower value 1 | locus YJR066W, strain TOR1, stronger effect = lower value 0.999 | locus YKL009W, strain mrt4, stronger effect = lower value 1.04 | locus YKL068W, stronger effect = lower value 1 | locus YKL085W, strain MDH1 (second series), stronger effect = lower value 1.02 | locus YKL085W, strain MDH1, stronger effect = lower value 1.02 | locus YKL160W, strain elf1, stronger effect = lower value 1 | locus YKL190W, strain CNB1, stronger effect = lower value 1.02 | locus YKR001C, strain vps1, stronger effect = lower value 1.03 | locus YKR026C, strain gcn3, stronger effect = lower value 1.02 | locus YKR091W, strain srl3, stronger effect = lower value 1.01 | locus YLL001W, strain dnm1, stronger effect = lower value 1.02 | locus YLL026W, stronger effect = lower value 1.02 | locus YLL041C, strain sdh2, stronger effect = lower value 1 | locus YLR027C, strain aat2, stronger effect = lower value 1.01 | locus YLR039C, strain RIC1, stronger effect = lower value 1.21 | locus YLR058C, strain SHM2, stronger effect = lower value 1.05 | locus YLR102C, strain apc9, stronger effect = lower value 1.03 | locus YLR113W, strain HOG1, stronger effect = lower value 1.07 | locus YLR221C, strain rsa3, stronger effect = lower value 1 | locus YLR258W, strain gsy2, stronger effect = lower value 1.01 | locus YLR262C, strain YPT6 (second series), stronger effect = lower value 1.01 | locus YLR268W, strain sec22, stronger effect = lower value 1.03 | locus YLR320W, strain mms22, stronger effect = lower value 1 | locus YLR342W, strain FKS1, stronger effect = lower value 1.01 | locus YLR357W, strain rsc2, stronger effect = lower value 0.987 | locus YLR370C, strain arc18, stronger effect = lower value 1.01 | locus YLR371W, strain rom2, stronger effect = lower value 1.06 | locus YLR384C, strain iki3, stronger effect = lower value 1.02 | locus YLR418C, strain cdc73, stronger effect = lower value 1.05 | locus YML016C, strain PPZ1, stronger effect = lower value 1.03 | locus YML032C, strain rad52, stronger effect = lower value 1.02 | locus YML120C, strain ndi1, stronger effect = lower value 1.02 | locus YML124C, strain tub3, stronger effect = lower value 1.02 | locus YMR058W, strain fet3, stronger effect = lower value 1.01 | locus YMR078C, strain ctf18, stronger effect = lower value 1.03 | locus YMR125W, strain sto1, stronger effect = lower value 1.01 | locus YMR129W, stronger effect = lower value 1.01 | locus YMR205C, strain PFK2, stronger effect = lower value 1.02 | locus YMR223W, strain ubp8, stronger effect = lower value 1.03 | locus YMR231W, strain pep5, stronger effect = lower value 1 | locus YMR263W, strain SAP30, stronger effect = lower value 1.03 | locus YMR307W, strain GAS1, stronger effect = lower value 1.17 and 0.992 | locus YNL067W, strain RPL9B, stronger effect = lower value 1.03 | locus YNL071W, strain lat1, stronger effect = lower value 1.02 | locus YNL128W, strain TEP1, stronger effect = lower value 1.06 | locus YNL175C, strain NOP13, stronger effect = lower value 1.01 | locus YNL183C, strain NPR1, stronger effect = lower value 0.993 | locus YNL197C, strain WHI3, stronger effect = lower value 1.01 | locus YNL209W, strain ssb2, stronger effect = lower value 0.996 | locus YNL224C, strain SQS1, stronger effect = lower value 1 | locus YNL233W, strain BNI4, stronger effect = lower value 1.08 | locus YNL248C, strain rpa49, stronger effect = lower value 0.999 | locus YNL250W, strain rad50, stronger effect = lower value 1.04 | locus YNL271C, strain bni1, stronger effect = lower value 1.02 | locus YNL298W, strain CLA4, stronger effect = lower value 1.04 | locus YNL307C, strain MCK1, stronger effect = lower value 1.06 | locus YNL322C, strain KRE1 (second series), stronger effect = lower value 1.01 | locus YNL322C, strain KRE1, stronger effect = lower value 0.996 | locus YNR049C, strain mso1, stronger effect = lower value 1.01 | locus YNR052C, strain pop2, stronger effect = lower value 1.05 | locus YOL006C, strain TOP1, stronger effect = lower value 1.26 | locus YOL012C, strain htz1 0.919 | locus YOL147C, strain pex11, stronger effect = lower value 1.01 | locus YOR001W, strain rrp6, stronger effect = lower value 1.01 | locus YOR061W, strain CKA2, stronger effect = lower value 1.04 | locus YOR069W, strain VPS5, stronger effect = lower value 1.03 | locus YOR070C, strain gyp1, stronger effect = lower value 1 | locus YOR080W, strain dia2, stronger effect = lower value 1.01 | locus YOR083W, strain WHI5 (second series), stronger effect = lower value 1.03 | locus YOR083W, strain WHI5, stronger effect = lower value 0.997 | locus YOR106W, strain vam3, stronger effect = lower value 0.977 | locus YOR136W, strain idh2, stronger effect = lower value 1.03 | locus YOR144C, strain elg1, stronger effect = lower value 1.02 | locus YOR184W, strain ser1, stronger effect = lower value 1 | locus YOR231W, strain MKK1, stronger effect = lower value 1.04 | locus YOR265W, strain rbl2, stronger effect = lower value 1.01 | locus YOR270C, strain vph1, stronger effect = lower value 0.982 | locus YOR290C, strain snf2, stronger effect = lower value 0.989 | locus YOR316C, strain cot1, stronger effect = lower value 1.02 | locus YPL051W, strain arl3, stronger effect = lower value 0.989 | locus YPL055C, strain LGE1, stronger effect = lower value 1.08 and 1.02 | locus YPL078C, strain atp4, stronger effect = lower value 1.01 | locus YPL106C, strain sse1, stronger effect = lower value 1.02 | locus YPL240C, strain hsp82, stronger effect = lower value 0.992 | locus YPL241C, strain CIN2, stronger effect = lower value 1 | locus YPL256C, strain CLN2, stronger effect = lower value 1.05 | locus YPR119W, strain clb2, stronger effect = lower value 1.03 | locus YPR141C, strain kar3, stronger effect = lower value 1.02 | locus YPR163C, strain tif3, stronger effect = lower value 1.04 | locus YPR167C, strain met16, stronger effect = lower value 1.03 | strain wtn01, stronger effect = lower value 1.02
